Source: PubChem BioAssay
Rows were chosen to be rich in hits. Some 3.4% of all compounds tested hit in one or more screens of this group.
GalR3 antagonist: blocks the human galanin receptor 3; hit rate 0.44% among 360,000; HEK293 GalR3-CNG cAMP membrane potential fluorescence; galR3 body fused to GalR1 C-terminus; inhibition, % at 3 µM;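 active = inhibition above the screen-wide average plus 3 SD, cut at about 13% in these data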;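 note: forskolin and galanin both at EC90 stimulate the cells; cAMP rise reported by CNG channel membrane potential dye signal; 0% = forskolin plus galanin with DMSO and 100% = forskolin alone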
Target sequence (O60755 1-299 limits assumed): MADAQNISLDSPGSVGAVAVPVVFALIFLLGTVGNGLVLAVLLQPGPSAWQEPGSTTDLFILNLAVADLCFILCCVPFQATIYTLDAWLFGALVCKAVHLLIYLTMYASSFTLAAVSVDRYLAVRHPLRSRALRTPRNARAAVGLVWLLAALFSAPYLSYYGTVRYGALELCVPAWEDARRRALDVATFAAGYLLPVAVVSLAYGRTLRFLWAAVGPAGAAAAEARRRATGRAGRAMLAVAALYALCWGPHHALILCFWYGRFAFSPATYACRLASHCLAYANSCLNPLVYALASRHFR
Gli-Sufu antag: Gli-Sufu pathway antagonism. Sufu-KO-LIGHT fibroblasts, Gli luciferase reporter luminescence. inhibition, % at 5 µM. hit rate 0.74% among 340,000. AID 588413;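 active = inhibition above about 55%, limit read from the data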;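 note: 0% = DMSO-treated cells and 100% = wells with medium but no cells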
FXN GAA850 act: frataxin GAA850 promoter activation; hit rate 0.56% among 360,000; activation, % at 6 µM; AID 540364; HEK293 lucGAA850 FXN promoter luciferase reporter, 24 h; percent of 10 µM SAHA response;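 active = activation above the average of all compounds screened plus 3 SD, cutoff fixed separately per campaign, cut at about 7.5% in these data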;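 note: 0% = DMSO wells and 100% = 10 µM SAHA wells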
H9c2 protect: protects H9c2 cardiomyocytes from peroxide injury; H2O2 injury protection, ATPLite, 2 h; protection from H2O2 cell death, % at 20 µM; hit rate 0.63% among 360,000; AID 588492;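 active = compounds giving at least 50% protection of heart cells from peroxide-induced death in the single-dose screen, raw or plate-pattern-corrected value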;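 note: 0% = DMSO wells with peroxide and 100% = DMSO wells without peroxide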
SMARCA2 act: activators of SMARCA2 function. MG213 cells, MMTV-luciferase reporter, dexamethasone, overnight. activation, % at 9.1 µM. hit rate 1% among 370,000; in the data active = activation above about 7.8%;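 note: 0% = vehicle wells and 100% = reference activator wells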
COUP-TFII inh: blocks human COUP-TFII nuclear receptor. P24468. HEK293T NGFI-A luciferase reporter, luminescence. inhibition, % at 8.6 µM. hit rate 0.7% among 370,000. AID 686940;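 active = inhibition above a per-plate cutoff, mean inhibition of test wells between control levels plus 3 SD, cut at about 38% in these data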;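 note: cells cotransfected with COUP-TFII expression vector driving the NGFI-A reporter; 0% = median of COUP-TF2 test wells and 100% = reporter-only cells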
Target sequence (P24468 whole entry, looked up): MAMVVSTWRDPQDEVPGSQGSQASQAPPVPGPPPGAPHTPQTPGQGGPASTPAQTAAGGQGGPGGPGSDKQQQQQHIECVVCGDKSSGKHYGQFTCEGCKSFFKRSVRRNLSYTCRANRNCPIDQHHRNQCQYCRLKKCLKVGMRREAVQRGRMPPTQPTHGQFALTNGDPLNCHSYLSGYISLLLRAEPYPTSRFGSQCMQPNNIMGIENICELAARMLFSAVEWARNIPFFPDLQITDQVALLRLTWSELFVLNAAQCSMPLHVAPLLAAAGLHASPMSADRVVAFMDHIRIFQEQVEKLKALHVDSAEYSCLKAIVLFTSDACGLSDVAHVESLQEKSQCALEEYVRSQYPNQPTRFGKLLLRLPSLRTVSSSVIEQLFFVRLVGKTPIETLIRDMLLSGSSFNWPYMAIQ
Gli-Sufu confirm: Gli-SUFU antagonism confirmation, single concentration | inhibition, % at 5 µM | AID 602428 | shares compounds with Gli-Sufu antag | Sufu-KO-LIGHT cells, Gli luciferase reporter, luminescence | hit rate 40% among 2,500;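 active = mean inhibition at 5 µM reaching about 45%, limit read from the data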;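 note: plate controls were DMSO-treated cells for no effect and wells lacking cells for full effect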
SufuKO cytotox: counter-screen for Gli-SUFU antagonists: cytotoxicity; Sufu-KO-LIGHT cells cytotoxicity, ATP luminescence; AID 651994; cytotoxicity, % at 5 µM; shares compounds with Gli-Sufu antag; hit rate 32% among 2,500;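 active = mean cytotoxicity at 5 µM above about 25%, limit read from the data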;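 note: cells exposed to compound overnight for roughly 16 to 18 hours; plate controls were DMSO wells with cells for no effect and medium without cells for full effect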
Wnt3a counter: inhibits Wnt3a reporter, counter-screen for Gli-SUFU antagonists | inhibition, % at 6.25 µM | hit rate 20% among 2,500 | Wnt-LIGHT cells, Wnt3a-driven luciferase reporter, luminescence | AID 651995 | shares compounds with Gli-Sufu antag;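 active = mean inhibition above about 25%, limit read from the data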
Starred values were filed as active, the others as inactive.

How did CCN(CC)CCN(C(=O)c1cc2ccccc2cc1OC)c1nc2ccc(OC)cc2s1 do in these assays?
GalR3 antagonist: -9.6; Gli-Sufu antag: -13.4; FXN GAA850 act: 0.1; H9c2 protect: 3.7; SMARCA2 act: -3.9; COUP-TFII inh: -9.4

What do the screens show for `Cc1ccccc1C1NC(c2ccccc2C)C([N+](=O)[O-])C(C)(C)C1[N+](=O)[O-]` (centres undefined)?
GalR3 antagonist: -2.6; Gli-Sufu antag: 54.0; FXN GAA850 act: 2.7; H9c2 protect: -8.6; SMARCA2 act: 3.5; COUP-TFII inh: -4.9; Gli-Sufu confirm: 16.5; SufuKO cytotox: 10.8; Wnt3a counter: -16.2

How did O=S(=O)(c1ccc(F)cc1)N1CCCC(CO)C1 (centres undefined) do in these assays?
GalR3 antagonist: -3.3; Gli-Sufu antag: 52.0; FXN GAA850 act: -1.9; H9c2 protect: 4.5; SMARCA2 act: -0.1; COUP-TFII inh: -3.2; Gli-Sufu confirm: 12.3; SufuKO cytotox: 1.9; Wnt3a counter: -8.5

How did CCNS(=O)(=O)c1ccc(Br)c(C(=O)OC(C)C(=O)NCC2CCCCC2)c1 (centres undefined) do in these assays?
GalR3 antagonist: -4.7; Gli-Sufu antag: -6.0; FXN GAA850 act: 2.9; H9c2 protect: -0.2; SMARCA2 act: 1.0; COUP-TFII inh: 18.5

Results for CNC(=S)/N=C/NOCc1ccc(Cl)cc1Cl ?
GalR3 antagonist: -6.0; Gli-Sufu antag: 52.0; FXN GAA850 act: -2.2; H9c2 protect: -16.5; SMARCA2 act: -6.3; COUP-TFII inh: 36.0; Gli-Sufu confirm: 30.5; SufuKO cytotox: -9.3; Wnt3a counter: -9.3

Results for Cc1n(Cc2ccccc2)c2ccccc2[n+]1Cc1ccccc1 ?
GalR3 antagonist: 0.7; Gli-Sufu antag: 53.2; FXN GAA850 act: 0.5; H9c2 protect: -12.3; SMARCA2 act: -2.5; COUP-TFII inh: 18.9; Gli-Sufu confirm: 62.0*; SufuKO cytotox: 33.3*; Wnt3a counter: 11.3

Results for Cc1ccc2nccc(C(=O)N3CCCC(Nc4ccc(C)c(C)c4)C3)c2c1 (centres undefined) ?
GalR3 antagonist: -0.8; Gli-Sufu antag: 8.9; FXN GAA850 act: 0.8; H9c2 protect: 2.4; SMARCA2 act: -2.8; COUP-TFII inh: 8.9

How did C[C@@H](CO)NC(=O)[C@H]1O[C@@H](n2cnc3c(N)ncnc32)[C@H](O)[C@@H]1O do in these assays?
H9c2 protect: 1.1

How did Nc1[nH]n2c(=O)c3c(nc2c1N=Nc1ccc(Cl)cc1)CCCC3 do in these assays?
GalR3 antagonist: 3.0; Gli-Sufu antag: 0.4; FXN GAA850 act: 2.1; H9c2 protect: 35.0; SMARCA2 act: -0.4; COUP-TFII inh: 4.6

Results for CC(C)c1ccc(NC(=O)N2CCOCC2)cc1 ?
GalR3 antagonist: -2.9; Gli-Sufu antag: 60.0*; FXN GAA850 act: 5.3; H9c2 protect: 5.7; SMARCA2 act: 0.0; COUP-TFII inh: -29.9; Gli-Sufu confirm: -10.5; SufuKO cytotox: 3.9; Wnt3a counter: -54.9

What do the screens show for `O=C(C[C@@H]1C/C=C\C[C@H](NC(=O)OCC2c3ccccc3-c3ccccc32)C(=O)OC[C@@H]2CCCN2C1=O)N[C@@H](CO)Cc1ccccc1`?
GalR3 antagonist: -4.5; Gli-Sufu antag: 33.3; FXN GAA850 act: 2.4; H9c2 protect: -10.4; SMARCA2 act: 2.1; COUP-TFII inh: 1.4

What do the screens show for `Cc1ccc(N(CC(=O)NCc2ccc(F)cc2)S(=O)(=O)c2c(C)n[nH]c2C)cc1`?
GalR3 antagonist: 1.7; Gli-Sufu antag: 73.2*; FXN GAA850 act: -1.4; H9c2 protect: 0.7; SMARCA2 act: -2.1; COUP-TFII inh: -8.2; Gli-Sufu confirm: 14.0; SufuKO cytotox: 7.3; Wnt3a counter: -48.9

What do the screens show for `CC(C)N=C(N)N=C(N)Nc1ccc(Cl)cc1`?
Gli-Sufu antag: 70.1*; FXN GAA850 act: -1.3; H9c2 protect: -38.5; SMARCA2 act: -5.5; COUP-TFII inh: -11.3; Gli-Sufu confirm: 74.4*; SufuKO cytotox: 19.5; Wnt3a counter: 34.1*

What do the screens show for `Cc1nc2ccc([N+](=O)[O-])cc2c(=O)n1Cc1ccc(Cl)cc1`?
GalR3 antagonist: -7.1; Gli-Sufu antag: 8.1; FXN GAA850 act: 1.0; H9c2 protect: -6.3; SMARCA2 act: -0.5; COUP-TFII inh: 9.3

How did CCN1CCN(C(=S)Nc2ccc3nc(N4CCN(CC)CC4)cc(C)c3c2)CC1 do in these assays?
GalR3 antagonist: -7.2; Gli-Sufu antag: 2.2; FXN GAA850 act: -0.7; H9c2 protect: 9.0; SMARCA2 act: -2.1; COUP-TFII inh: 4.2

What do the screens show for `Cn1ccnc1SCC(=O)Nc1ccc(Oc2ccccc2)cc1`?
GalR3 antagonist: -6.0; Gli-Sufu antag: 3.0; FXN GAA850 act: 5.1; H9c2 protect: -9.4; SMARCA2 act: 2.9; COUP-TFII inh: -25.4

How did O=C(CSc1cccc[n+]1[O-])CSc1cccc[n+]1[O-] do in these assays?
GalR3 antagonist: -0.9; Gli-Sufu antag: 56.2*; FXN GAA850 act: -0.6; H9c2 protect: 6.3; SMARCA2 act: 6.9; COUP-TFII inh: -8.9; Gli-Sufu confirm: 15.4; SufuKO cytotox: 9.7; Wnt3a counter: 0.5

What do the screens show for `COc1ccccc1NS(=O)(=O)c1cccc(C(=O)NC2CCN(Cc3ccccc3)CC2)c1`?
Gli-Sufu antag: 53.7; FXN GAA850 act: -6.0; H9c2 protect: -5.9; Gli-Sufu confirm: 57.3*; SufuKO cytotox: 26.9*; Wnt3a counter: -0.6

What do the screens show for `CCOC(=O)c1nn(-c2ccccc2)cc1O`?
GalR3 antagonist: -9.9; Gli-Sufu antag: -0.4; FXN GAA850 act: 2.2; H9c2 protect: -1.0; SMARCA2 act: 3.0; COUP-TFII inh: -52.8

Results for CC(=O)Nc1ccc(S(=O)(=O)N2c3ccccc3C(C)=CC2(C)C)cc1 ?
GalR3 antagonist: -3.6; Gli-Sufu antag: 57.4*; FXN GAA850 act: -2.2; H9c2 protect: 6.1; SMARCA2 act: 1.2; COUP-TFII inh: -49.8; Gli-Sufu confirm: 52.4*; SufuKO cytotox: 53.7*; Wnt3a counter: 23.2

What do the screens show for `CCNC(=O)C(=O)NCC(c1cccs1)S(=O)(=O)c1ccc(C)cc1` (centres undefined)?
GalR3 antagonist: -8.5; Gli-Sufu antag: 52.5; FXN GAA850 act: -1.3; H9c2 protect: -2.7; SMARCA2 act: -2.7; COUP-TFII inh: 0.9; Gli-Sufu confirm: 12.1; SufuKO cytotox: 6.5; Wnt3a counter: 0.3
